# Experimental data as given in publication PMC4336329 (PLoS ONE, 2015).
# Screen size: about 310,000 compounds; about 14,000 (4.5%) showed an effect of 50% or more. Effects have a minus sign here. This excerpt belongs to a sample that is enriched for strong results.
# Target: human ether-à-go-go-related gene (hERG) potassium channel (human, UniProt Q12809)
# Test: primary screen, population patch clamp on CHO cells stably expressing hERG; higher = less effect of the substance
# 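Further: peak tail current of the secondary pulse compared with the same well before compound.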
# Sequence of human ether-à-go-go-related gene (hERG) potassium channel (Q12809 whole entry, looked up): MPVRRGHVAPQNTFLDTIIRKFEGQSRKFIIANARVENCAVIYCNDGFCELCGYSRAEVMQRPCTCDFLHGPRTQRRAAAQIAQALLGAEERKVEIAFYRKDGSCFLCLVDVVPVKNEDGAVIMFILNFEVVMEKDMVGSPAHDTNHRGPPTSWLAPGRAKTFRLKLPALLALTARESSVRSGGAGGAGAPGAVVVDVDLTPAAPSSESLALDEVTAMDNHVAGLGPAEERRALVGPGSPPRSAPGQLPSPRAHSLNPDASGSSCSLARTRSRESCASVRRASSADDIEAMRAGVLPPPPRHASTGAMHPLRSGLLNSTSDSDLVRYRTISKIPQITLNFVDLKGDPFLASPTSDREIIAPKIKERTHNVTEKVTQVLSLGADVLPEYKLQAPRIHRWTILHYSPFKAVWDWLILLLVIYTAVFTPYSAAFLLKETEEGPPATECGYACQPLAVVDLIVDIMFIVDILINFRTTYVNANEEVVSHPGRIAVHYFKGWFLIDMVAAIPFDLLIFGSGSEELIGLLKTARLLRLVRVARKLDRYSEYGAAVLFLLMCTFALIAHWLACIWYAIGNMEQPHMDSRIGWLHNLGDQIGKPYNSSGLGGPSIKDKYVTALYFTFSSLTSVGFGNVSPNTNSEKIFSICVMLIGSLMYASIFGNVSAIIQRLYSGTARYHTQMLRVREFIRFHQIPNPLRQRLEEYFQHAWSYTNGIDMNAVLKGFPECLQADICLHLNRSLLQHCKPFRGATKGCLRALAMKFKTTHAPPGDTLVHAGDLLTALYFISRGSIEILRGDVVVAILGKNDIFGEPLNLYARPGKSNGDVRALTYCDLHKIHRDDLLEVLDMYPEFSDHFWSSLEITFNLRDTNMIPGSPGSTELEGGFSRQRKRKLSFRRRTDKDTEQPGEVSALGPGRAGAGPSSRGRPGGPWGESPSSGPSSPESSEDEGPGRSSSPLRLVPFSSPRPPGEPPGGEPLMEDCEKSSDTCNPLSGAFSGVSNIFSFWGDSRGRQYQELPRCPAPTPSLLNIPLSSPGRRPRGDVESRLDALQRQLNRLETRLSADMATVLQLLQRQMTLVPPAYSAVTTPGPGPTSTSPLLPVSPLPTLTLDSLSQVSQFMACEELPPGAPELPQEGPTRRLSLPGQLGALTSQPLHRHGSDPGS
row,SMILES,"hERG current change (%, negative = inhibition) at 10uM [%]"
1,Fc1ccc(CN2CCC(Cc3ccccc3)CC2)cc1F,2.03
2,CN(C)c1ccc(/C=N/NC(=O)CCCO)cc1,24.4
3,COc1nc(NCCN2CCOCC2)nc(Nc2ccc([N+](=O)[O-])cc2)n1,-50.7
4,CCc1ccc(Nc2n[n+](-c3ccccc3)c(-c3c(Cl)cccc3Cl)s2)cc1.[Cl-],-27.5
5,O=C(N/N=C/c1ccccc1[N+](=O)[O-])c1cccs1,5.65
6,C/C=C(\C)CN1CCC(n2nccc2NC(=O)CCc2ccccc2)CC1,-28.9
7,CSc1ccc(C(=O)C2CCCN(Cc3cccnc3)C2)cc1 (stereo not shown),-53
8,Clc1ccc(-c2ccn[nH]2)cc1,3.54
9,Cc1ccc(C(=O)N/C(=C/C=C\c2ccccc2)C(=O)NCc2ccco2)cc1,-27.7
10,Cc1ncc(CN2CCCC(CCC(=O)NCc3ccccc3F)C2)s1 (stereo not shown),17.8
11,O=C(CN1CCN(CC(=O)Nc2ccccc2Cc2ccccc2)CC1)Nc1ccccc1Cl,20
12,CC1CCN(CC(CS(=O)(=O)c2ccc([N+](=O)[O-])cc2)N2CCC(C)CC2)CC1 (stereo not shown),-62.1
13,Cn1c(=O)c2ccccc2n(Cc2ccccc2Cl)c1=O,0.661
14,c1ccc(-c2noc(CC3CCCCC3)n2)nc1,6.32
15,O=C(Nc1ccc(F)cc1)N1CCN(CCc2ccccc2)CC1,-52.3
16,Cn1cnnc1SCC(=O)Nc1ccccc1C(=O)NC1CCCC1,11.8
17,COc1ccccc1CNC(=O)CC(C)c1ccccc1 (stereo not shown),4.63
18,CC(=O)Nc1ccc(S(=O)(=O)N2CCCC2)cc1,12.1
19,OC(C#Cc1ccccn1)c1cccs1 (stereo not shown),3.9
20,Cc1ccc(CN2CCC(n3nccc3NC(=O)CCCc3ccccc3)CC2)o1,-20.5
21,C=CCNc1nc(NCCN2CCOCC2)nc(N2CCOCC2)n1,18.6
22,O=C(CN1CCCCCC1)Nc1ccccc1F.O=C(O)C(=O)O,9.38
23,COc1cc(OC)c(OC)cc1CNC(C)C(O)c1ccccc1.Cl (stereo not shown),12.6

row,SMILES,"hERG current change (%, negative = inhibition) at 10uM [%]"
1,CCCC(=O)OCC(=O)Nc1cc(Cl)ccc1[N+](=O)[O-],16.8
2,O=Cc1cn(Cc2ccccc2)nc1-c1cccnc1,7.48
3,COc1ccc(-n2cc(CNCc3cnc4ccccn34)c(-c3cccc(F)c3)n2)cc1,-30.2
4,Cc1cc(/C=C2\C(=O)NC(=O)N(Cc3ccco3)C2=O)c(C)n1-c1ccc(C(=O)O)cc1,12.2
5,CSc1ccc(CN2CCN(CCC(C)C)C(CCO)C2)cc1 (stereo not shown),-63.3
6,O=C(O)c1ccc(Nc2nc(-c3cccnc3)cs2)cc1O,9.69
7,CCOC(=O)c1c(NC(=O)c2ccco2)sc2c1CCCC2,4.29
8,Br.N=c1n(CCc2ccccc2)c2ccccc2n1Cc1ccccc1F,-62.6
9,COc1ccc(C)cc1-n1nnnc1SCC(=O)NC1CC1,0.673
10,COc1ccc(CN2C=C3C(=O)C(C)(OC(=O)C4CCCC4)C(=O)C=C3C=C2c2ccsc2)cc1 (stereo not shown),-64.4
11,Cl.NCCc1ccc(OCc2ccccc2)c(OCc2ccccc2)c1,-22.1
12,Cl.c1ccc(COC(CN2CCCCCC2)CN2CCCCCC2)cc1,-63.6
13,O=C(c1cccs1)N(Cc1cccc(F)c1)C1CCS(=O)(=O)C1 (stereo not shown),-14.9
14,CCN(CCCNC(=O)COc1cc(=O)n(CC)c2ccccc12)c1ccccc1,-52.5
15,CN(C)c1ccc(C2Nc3ccccc3C(=O)N2NS(C)(=O)=O)cc1 (stereo not shown),14.2
16,O=C(NC1CCCc2ccccc21)c1cncc(Br)c1 (stereo not shown),8.69
17,COc1ccc(N2C(=NC(=O)C3CCCO3)SC3CS(=O)(=O)CC32)cc1 (stereo not shown),5.78
18,Cc1ccc(OCC(=O)N2CCc3ccccc3C2)c(C)c1,-16.1
19,OCCN1CCN(c2ncnc3scc(-c4ccc(F)cc4)c23)CC1,-22.1
20,O=C(NCc1cccc(Cl)c1)c1ccc2c(c1)OCO2,0.973
21,O=C(OCCC1Oc2cccnc2NC1=O)c1ccc(F)cc1 (stereo not shown),12.6
22,COc1ccc(Cl)cc1C(=O)Nn1c(-c2cccs2)nc2ccccc2c1=O,-5.47
23,Cn1c(=O)c2c(ncn2CC(O)CNc2ccc(F)cc2)n(C)c1=O (stereo not shown),1.35

row,SMILES,"hERG current change (%, negative = inhibition) at 10uM [%]"
1,Cc1cccc(-n2cc(-c3ccc([N+](=O)[O-])cc3)[nH]c2=S)c1,-2.96
2,CCc1ccc(-c2nnn(Cc3nc4ccccc4s3)n2)cc1,-10.3
3,O=C(CCNS(=O)(=O)c1cccc2nonc12)N1CCN(c2cccc(Cl)c2)CC1,-50.6
4,CCCCCCC(=O)Nc1c2c(nc3ccccc13)N(C)CC2,-68
5,CN(Cc1ccon1)C(=O)C1CCC(=O)N(Cc2ccc(Cl)cc2)C1 (stereo not shown),-40.9
6,Clc1cccc(OCCN2CCN(CCOc3cccc(Cl)c3)CC2)c1,-70.8
7,Nc1nc(COC(=O)c2ccc3c(c2)OCCO3)nc(Nc2ccccc2)n1,10.2
8,COc1ccc(S(=O)(=O)N2CCOC23CCN(S(=O)(=O)c2ccccc2)CC3)cc1,8.72
9,Cn1c(=O)c2c(nc(SCC(=O)NCc3ccc4c(c3)OCO4)n2Cc2ccc(Cl)cc2)n(C)c1=O,-50.6
10,CCOC(=O)c1c(CN2CCN(CCO)CC2)n(C)c2cc(Br)c(OC)cc12,-11.3
11,Cc1cc(NC(=O)CCC(=O)N(Cc2ccco2)C(C(=O)NC2CCCCC2)c2cccs2)no1 (stereo not shown),-20.9
12,COc1cc(C(=S)N2CCOCC2)ccc1O,29.3
13,COc1ccc(NC(=S)N/C(=N/S(=O)(=O)c2ccc(C)cc2)c2ccccc2)cc1,21.2
14,Fc1ccc2nc(Nc3nc4c(s3)CCCC4)sc2c1,3.62
15,Cc1ccc(-n2cc(-c3ccccc3)c3c(=O)[nH]cnc32)cc1,8.89
16,Cc1ccc(C(OCC(O)CN2CCCCC2CO)c2ccccc2)cc1 (stereo not shown),-62.8
17,COc1ccc(OCCN2CCN(C3CC(=O)N(CCC(C)C)C3=O)CC2)cc1 (stereo not shown),-63.4
18,O=C(NCCO)/C(=C\c1cccs1)NC(=O)c1cccs1,18.7
19,Clc1ccc(CN2CCc3c([nH]c4ccccc34)C2)cc1Cl,-28.2
20,C=CCN1C(=O)NC(=O)/C(=C/c2ccoc2)C1=O,20.5
21,Cc1ccc(NC(=O)[C@H](Cc2ccccc2)NC(=O)[C@@H]2Cc3ccccc3CN2)c(C)c1,-5.23
22,CN(C)/C=C/C(=O)c1ccc(N2CCN(c3ncc(C(F)(F)F)cc3Cl)CC2)cc1,-6.08
23,Cc1cccn2c(=O)c3cc(C(N)=S)c(=N)n(CCCN4CCOCC4)c3nc12,-87.6

row,SMILES,"hERG current change (%, negative = inhibition) at 10uM [%]"
1,CCCOc1ccc(OCCOCCN2CCc3ccccc3C2)cc1,-64.7
2,COc1ccccc1CNC(=O)[C@H](Cc1c[nH]c2ccccc12)NC(=O)[C@@H]1Cc2ccccc2CN1,-16.5
3,COc1ccc(CNC(=O)COC(=O)c2ccc3ncsc3c2)cc1OC,14.5
4,c1cnc(N2CCN(c3nc4ccccc4n4cnnc34)CC2)nc1,-27.6
5,O=C(c1cccc(NS(=O)(=O)c2cccc([N+](=O)[O-])c2)c1)N1CCOCC1,24.3
6,Cc1ccc(S(=O)(=O)NCC(=O)OCC(=O)c2cccs2)cc1,0.259
7,Cc1ccc(C(=O)Oc2coc(CSc3nnc(NC(=O)C4CC4)s3)cc2=O)cc1,16.6
8,CCc1ccc(OCc2nnc(SCC(=O)NCc3ccco3)o2)cc1,-55.2
9,O=C(Nc1ccccc1)c1ccc2c(c1)OCCCO2,-10.7
10,CCOC(=O)C(=CNc1ccc2c(c1)nnn2-c1ccc(Cl)cc1)C(=O)OCC,-5.02
11,COc1cc(Cl)c(C)cc1NC(=O)CSc1ccccc1,5.58
12,COc1ccc(S(=O)(=O)N2CCN(C(=O)c3c(C)nn(-c4ccccc4)c3Cl)CC2)cc1,-19.4
13,CCOC(=O)C(C)Oc1ccc2c(C)cc(=O)oc2c1C(C)=O (stereo not shown),-13.8
14,NC(=O)c1ccccc1NC(=O)CN1CCCCCC1,11.1
15,CCN(CC)C(=S)SCC(=O)Nc1ccc(S(N)(=O)=O)cc1,3.17
16,Cc1cc(C)nc(NC(=O)c2ccc([N+](=O)[O-])c(C)c2)n1,7.43
17,COc1cc(OC)cc(C(=O)N2CCN(C3CCCCC3)CC2)c1.O=C(O)C(=O)O,-23.4
18,CCn1cc(/C=C(\NC(=O)c2ccccc2OC)C(=O)NCCCN2CCOCC2)c2ccccc21,-7.61
19,OCCC1CN(Cc2ccccc2O)CCN1CCc1ccccc1 (stereo not shown),-35.6
20,Cc1ccc2cc(NC(=O)c3cccc(F)c3)ccc2n1,0.701
21,Cc1cc(=O)[nH]c2c1c(C)nn2C1CCCCC1,-3.84
22,CCN(CC)CCn1c2c(c(SCC(=O)Nc3nc(C)cs3)nc1=O)CCC2,-48.7
